# Measured values: PubChem BioAssay (NCI)
# Compounds without any hit were thinned out: in the full panel of roughly 79,000, 15% have a hit. A number with no mark means an inactive call. Activity calls are given as the source filed them. No stated cut-off is given here; in the data, active means growth inhibition above about 70%; inactive means the rest.
# Experiments:
# [1] = NCI Yeast Anticancer Drug Screen. Data for the rad50 strain (AID 155);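 further: 0% = growth of vehicle-only cultures of the same strain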; settings: S. cerevisiae rad50 strain growth inhibition; at 50.0 µM; active compounds read high
# How it was run: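 Genetically altered yeast (DNA repair pathway); compound treatment; growth inhibition vs vehicle ctrl.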
# [2] = NCI Yeast Anticancer Drug Screen. Data for the mec2-1 strain (AID 157); settings: S. cerevisiae mec2-1 strain, at 50.0 µM, active compounds read high
# How it was run: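 Cells of the genetically defined mec2-1 yeast strain are incubated with test compound. Inhibition of growth is calculated against vehicle-treated controls.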
# [3] = NCI Yeast Anticancer Drug Screen. Data for the sgs1 mgt1 strain (AID 161);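 further: 0% = growth of cultures given vehicle only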; settings: S. cerevisiae sgs1 mgt1 strain, at 50.0 µM, active compounds read high
# How it was run: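 Read-out: growth inhibition vs vehicle controls. Cells: mutant yeast strain deficient in DNA damage repair.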
# [4] = NCI Yeast Anticancer Drug Screen. Data for the cln2 rad14 strain (AID 165);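 further: 0% = growth equal to vehicle treated cultures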; settings: S. cerevisiae cln2 rad14 strain, at 50.0 µM, active compounds read high
# How it was run: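 The screen exposed genetically defined yeast (cln2 rad14) to test compounds and scored growth inhibition relative to vehicle-treated controls.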
# [5] = NCI Yeast Anticancer Drug Screen. Data for the bub3 strain (AID 167); settings: S. cerevisiae bub3 mutant strain, at 50.0 µM, active compounds read high
# How it was run: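 Yeast carrying a defined mutation is treated with each compound, and growth is compared with that of vehicle-exposed cells to give inhibition.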
# [6] = NCI Yeast Anticancer Drug Screen. Data for the mlh1 rad18 strain (AID 175); settings: S. cerevisiae mlh1 rad18 strain growth inhibition; at 50.0 µM; active compounds read high
# How it was run: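 Compound-treated yeast growth, normalised to vehicle controls. Strain bears defined DNA repair mutations.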
SMILES,growth inhibition [1],growth inhibition [2],growth inhibition [3],growth inhibition [4],growth inhibition [5],growth inhibition [6]
CCC(=O)C(C)C1=Nc2nnc(CCCCCCCc3nnc4n3C(=O)C(C(C)C(=O)CC)=N4)n2C1=O (configuration not stated),-13.7%,12.3%,11.8%,-7.4%,-3.05%,-4.35%
COC(=O)CCc1ccc(CCC(=O)OC)cc1,-14.8%,-37.1%,-1.5%,4.2%,-11.2%,9.7%
Cc1cc(=O)[nH]c(=S)n1-c1nc2ccccc2o1,-11.2%,7.65%,-0.8%,-9.55%,-27.6%,12.8%
COc1cc(O)c2c(c1)C(=O)c1cc3c(c(O)c1C2=O)CC(OC)C(C)(O)C3O (configuration not stated),90.5% (active),91.3% (active),91.8% (active),88.5% (active),91.8% (active),91.2% (active)
CCCCCCCCCCCCCCCC(=O)OCC(COP(=O)(O)OC1CCC2(C)C(=CCC3C2CCC2(C)C(C(C)CCCC(C)C)CCC32)C1)OC(=O)CCCCCCCCCCCCCCC (configuration not stated),1.9%,4.05%,22.2%,-5.5%,-3.1%,-4.8%
O=C1OC(C(O)CO)C(C(O)CO)OC1=O (configuration not stated),-9.3%,-15.6%,-39.5%,-7.35%,-12.3%,1.6%
CC(=O)Oc1cccn(C)c1=O,18.6%,19.1%,-6.35%,24.6%,32.5%,21.1%
CNC(=O)c1ccccc1O,21.2%,8.55%,5.65%,11.3%,5.15%,2.35%
O=c1/c(=C\c2ccccc2Cl)sc2n1CCN=2,22.2%,5.8%,4.9%,15.4%,11.3%,24.9%
Fc1ccc(C(c2ccc(F)cc2)C(F)(F)F)cc1,8.65%,-20.3%,24.9%,10.8%,13.7%,13.4%
NC(N)=NC(=O)c1ccc(N)cc1,-13.6%,-2.25%,-0.1%,-7.35%,-3.4%,23.5%
CCc1nc(N)nc(N)c1-c1ccc(Cl)c(S(=O)(=O)O)c1,-27.1%,-26.1%,-9.8%,-13.4%,-15.1%,1.85%
CC(=O)C(Cc1ccccc1)(Cc1ccccc1)C(C)=O,3.3%,-0.95%,-8.3%,7.45%,1.35%,2%
CC(C)(C)OC(=O)N(CCCCNC(=O)C(F)(F)F)CCCNC(=O)C(F)(F)F,-26.4%,-30.3%,-26%,11.6%,-29.8%,-86%
ClC(Cl)(Cl)C(=NNc1ccccc1)C(Cl)(Cl)Cl,-0.1%,16.4%,30.4%,50.5%,30.6%,69.5%
CC1CCC(O)C(C(O)CC2CC(=O)NC(=O)C2)C1 (configuration not stated),23.3%,-3.3%,5.4%,-21.7%,4%,3.45%
CS(=O)(=O)c1nc(Cl)c2[nH]c(Cl)nc2n1,16.9%,-19.5%,5.35%,-11.3%,12.2%,22%
CCCN(CCC)S(=O)(=O)c1ccc(NC(=O)Oc2ccc([N+](=O)[O-])cc2)cc1,42.5%,18.1%,33.5%,29.9%,5.85%,34.4%
Cc1ccc(-n2cnc(C(=N)C#N)c2N)cc1,-15.6%,-31.7%,-10%,-12.1%,9.55%,-13.1%

SMILES,growth inhibition [1],growth inhibition [2],growth inhibition [3],growth inhibition [4],growth inhibition [5],growth inhibition [6]
COC(=O)/C(C)=C/C=C/C(OC)C(OC(N)=O)/C(C)=C/C(C)C(O)C(CC(C)CC1=C(OC)C(=O)C=C(N)C1=O)OC (configuration not stated),5.85%,24.8%,17%,9.3%,2.85%,13.8%
CCC(NC(C)c1ccccc1)C(O)c1ccc(OCc2ccccc2)c(OCc2ccccc2)c1 (configuration not stated),88.6% (active),91.5% (active),92.3% (active),91.3% (active),91.5% (active),87.7% (active)
COC1=CC(=O)C(C2CC(=O)c3c(O)cc(O)cc3O2)=CC1=O (configuration not stated),-4.2%,0.85%,11.2%,7.95%,-20.8%,-63.9%
C=CCc1cc(C(=O)C(=O)c2cc(CC=C)c(OC(C)=O)c(OC)c2)cc(OC)c1OC(C)=O,3.2%,6.75%,6.45%,6.8%,-5.85%,8.25%
CC1(C)OC2CC3COC(=O)C3CC2O1 (configuration not stated),9.35%,-4.85%,-8.45%,1.6%,30.2%,17.9%
c1ccc(-c2coc(-c3ccccc3)c2)cc1,-16.2%,-11.8%,-17.6%,-12.2%,-9.35%,-1.9%
CC(C)(C)NC(=O)NCc1ccc(Cl)c(Cl)c1,2.95%,27.4%,17.8%,-6.05%,-5.05%,21.6%
O=C(CSc1nnc(Cc2ccccc2)o1)Nc1ccc(Cl)cc1Cl,-18.8%,-41%,-41.3%,-10.7%,-10.2%,-14%
Cc1ccccc1N=Cc1ccccc1[N+](=O)[O-],17.1%,9.65%,-1.1%,-22.2%,-0.6%,8.1%
O=C(O)c1ccccc1N1C(=O)c2ccccc2C1=O,4.95%,-33.2%,-4.1%,8.2%,11.2%,-1.55%
CCC(C)(O)C(C)(O)CC (configuration not stated),-6.55%,-13.8%,15.4%,17.6%,-13.8%,-8.8%
O=S(=O)(c1ccccc1)C1CCCC1,-12.2%,8.9%,-1.85%,-11.8%,-6.7%,-2.9%
O=C(NC1CC/C=C(/c2ccccc2)CC(Cl)C1)c1ccccc1 (configuration not stated),7.85%,4.9%,-8.9%,-3.5%,6.6%,-0.25%
CC1NC(=O)c2c(-c3ccccc3)nn(-c3ccccc3)c2NC1=O (configuration not stated),1.35%,-2.4%,11.8%,-3.85%,3.15%,-33.2%
COc1ccc(OC)c(NC(=O)c2ccc(Cl)c(Cl)c2)c1,-0.5%,14.3%,5.45%,-9.25%,13.6%,0.85%
CC(C(N)=O)N1C(=O)C2C3CCC(O3)C2C1=O (configuration not stated),-7.65%,-6.65%,-16.1%,-44.8%,-1.8%,3.1%
c1ccc(SCN(CSc2ccccc2)c2ccccc2)cc1,-1.35%,26.9%,13.8%,66.8%,22.1%,14.8%
CC(=O)c1cccc(C(C)=O)n1,-24.2%,-36.1%,-35.9%,18.1%,-19.8%,9.6%
